HT1080 IDH1KD tx – toxicity to HT-1080 IDH1 knockdown cells (counter line). HT-1080 IDH1 knockdown viability, ATP luminescence, 48 h. Potency, µM (highest dose often 46.1 µM), for the others: top-dose activity, negative = toxicity, most hits filed as cytotoxic. 360,000 compounds, 2% hits. AID 686971;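 also: potency is read from the fitted curve at half-maximal effect; 0% = DMSO wells and -100% = cell-free medium wells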
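Assay cells: HT-1080 with IDH1 knockdown, 750 per well, RPMI/5% FBS. Exposure: 48 h at 37 °C following 2 h pre-incubation. Read: CellTiter-Glo luminescence; fitted concentration-response, curve class assigned.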
TGFb inhibitor – TGF-b pathway inhibition | HepG2 CAGA-GFP TGF-b/SMAD3 reporter, GFP fluorescence, 18 h; TGF-beta stimulated, 500 pg/mL final | Potency, µM (titrated, usually from 46.1 µM), inactives show at the top dose activity, negative = inhibition, actives largely listed as inhibitors | 410,000 compounds, 1.2% hits | AID 588855; also: potency is read from the fitted curve at half-maximal effect; % is scaled to controls: 0 for no effect and ±100 for the full control effect; nearly all actives have a fitted effect of over 65% in size
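First, reporter cells (HEPG2 CAGA-GFP) rested 2 h at 37 degrees C. Next, compounds were pinned in and TGF-beta added to 500 pg/mL final. After 18 h, GFP was imaged per cell and summed per well.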
HT1080-NT tox – kills 2HG-producing HT-1080-NT fibrosarcoma cells; 360,000 compounds, 1.6% hits; HT-1080-NT fibrosarcoma viability, CellTiter-Glo ATP luminescence, 48 h; Potency, µM (doses to about 46.1 µM), without a hit: at the top dose activity, negative = less viability, actives largely listed as cytotoxic; AID 686970;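 also: NT is the 2HG producing partner of a matched IDH1 knockdown line; potency is read from the fitted curve at half-maximal effect; 0% = DMSO-treated cells and -100% = media-only wells without cells; nearly all actives have a fitted effect of over 55% in size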
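Viability by CellTiter-Glo luminescence after 48 h compound exposure at 37C of HT-1080-NT cells (750/well, RPMI, 5% FBS). % activity scaled between DMSO wells and medium-only wells, then curve-fitted and categorized by curve class.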
Giardia kill – kills Giardia lamblia. AID 540267. 340,000 compounds, 0.15% hits. Giardia lamblia trophozoite viability. activity change, % at 7.66 µM, hits read low; in the data active = activity change below about -80%; inconclusive = between about -30% and that limit;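 also: parasites exposed to compound for two days anaerobically before the ATP read; % is scaled to controls: 0 for no effect and ±100 for the full control effect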
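Giardia lamblia trophozoites (100 cells/well) were incubated with compounds for 48 h at 37 deg C under anaerobic conditions. Viability was read as ATP content by one-step luminescence after 15-30 min at room temperature.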
HepG2 viability – counter-screen for TGF-b inhibitors: cytotoxicity in HepG2 cells. HepG2 CAGA-GFP viability, ATP luminescence, 18 h. Potency, µM (highest dose often 46.1 µM), inactives show at the highest dose activity change, negative = cytotoxicity, actives largely listed as cytotoxic. 410,000 compounds, 0.76% hits. AID 588856; also: potency is read from the fitted curve at half-maximal effect
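HepG2 CAGA-GFP cells (1000/well, DMEM with 1% FBS) received compound, then TGF-beta at 500 pg/mL final, and were incubated 18 hours at 37 degrees C. Viability was read by CellTiter-Glo luminescence. Media-only wells were set as complete cell-killing and DMSO as no toxicity.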
IL-1B inflam inh – inhibitors of inflammasome signaling (IL-1 beta secretion). THP-1 LPS/ATP IL-1B secretion, AlphaLISA, 16 h; active compounds read low. activity change, % at 57.5 µM. 360,000 compounds, 4.7% hits. AID 743279; in the data active = activity change below about -50%; inconclusive = mostly about -30% to -49%; also: % is scaled to controls: 0 for no effect and ±100 for the full control effect
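THP-1 cells pretreated 1 hr with compounds (up to 57.5 uM final), then stimulated with LPS (250 ng/mL final) plus ATP (1.25 mM final); secreted IL-1B measured by AlphaLISA after 16 hr, decreased signal indicating inhibition.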
* marks the source's active call; other numbers are inactive results; [ ] = dose if it differs, or a comment. The list is not random: actives were taken first. Their share in the collection is about 6.5%. Unless noted, calls follow the shape of the dose curve; as a rule, active = well fitted curve in the direction sought with a large enough effect; inconclusive = small, poorly fitted or top-dose-only effect, or another doubt; inactive = no such curve, though single readings can be large; an effect the other way counts as inactive or inconclusive.

What do the screens show for `Cc1ccc(C(NC(=O)NC(C)c2ccccc2)C(Cl)(Cl)Cl)cc1F` (stereo unspecified)?
HT1080 IDH1KD tx: inconclusive; TGFb inhibitor: inconclusive; HT1080-NT tox: -27.0%; Giardia kill: 33.9; HepG2 viability: -46.0%; IL-1B inflam inh: -61.9*

Results for CCCCNC(=O)CCCn1c(=S)[nH]c2cc3c(cc2c1=O)OCO3 ?
HT1080 IDH1KD tx: 2.7%; TGFb inhibitor: -26.5%; HT1080-NT tox: -0.7%; Giardia kill: 2.9; HepG2 viability: 3.0%; IL-1B inflam inh: 22.6

How did CC1CCCN(C(=O)c2ccc(S(=O)(=O)N3CCC(c4nc5ccccc5s4)CC3)cc2)C1 (stereo unspecified) do in these assays?
HT1080 IDH1KD tx: -6.2%[9.24 µM]; TGFb inhibitor: -29.1%; HT1080-NT tox: inconclusive; Giardia kill: -4.3; HepG2 viability: -23.5%; IL-1B inflam inh: -70.5*

How did Cc1ccc(-n2c(O)c(/C=N/Nc3ccc(S(=O)(=O)N4CCOCC4)cc3[N+](=O)[O-])c3ccccc3c2=O)c(C)c1 do in these assays?
HT1080 IDH1KD tx: inconclusive; TGFb inhibitor: inconclusive; HT1080-NT tox: 11.6µM*; Giardia kill: inconclusive; HepG2 viability: -47.1%; IL-1B inflam inh: -65.4*

How did Oc1c(Cl)cc(Cl)cc1/C=C/c1ccc2cccc(O)c2n1 do in these assays?
HT1080 IDH1KD tx: inconclusive; TGFb inhibitor: inconclusive; HT1080-NT tox: inconclusive; Giardia kill: 16.1; HepG2 viability: -38.1%; IL-1B inflam inh: 10.7

How did CCc1nc2ccc(C(=O)Nc3cc(-c4ccccc4)ccc3OC)cn2c1N(C)C(=O)c1cccc(OC)c1 do in these assays?
HT1080 IDH1KD tx: -1.3%; TGFb inhibitor: -28.1%; HT1080-NT tox: -0.8%; HepG2 viability: -10.6%; IL-1B inflam inh: -75.9*

How did C(=N/Nc1nc(-c2ccccc2)cc(-c2ccccc2)n1)/c1cccnc1 do in these assays?
HT1080 IDH1KD tx: -9.7%; TGFb inhibitor: -1.5%; HT1080-NT tox: -15.6%; Giardia kill: 14.8; HepG2 viability: -25.1%; IL-1B inflam inh: -53.2*

How did Cn1c(C(=O)NCCN2CCOCC2)cc2c(=O)n(C)c3ccccc3c21 do in these assays?
HT1080 IDH1KD tx: 0.0%; TGFb inhibitor: 15.3%; HT1080-NT tox: -8.9%; Giardia kill: 4.1; HepG2 viability: 2.4%; IL-1B inflam inh: -8.5

Results for O=C(COC(=O)c1ccc(S(=O)(=O)N2CCCC2)cc1)Nc1ccc(F)cc1F ?
HT1080 IDH1KD tx: 10.2%; TGFb inhibitor: 10.2%; HT1080-NT tox: 17.5%; Giardia kill: -17.8; HepG2 viability: 10.7%; IL-1B inflam inh: 16.5

Results for CCN(Cc1ccccc1)C(=O)c1cnn(-c2ccc(F)cc2)c1-n1cccc1 ?
TGFb inhibitor: -3.4%; HepG2 viability: -28.1%

Results for Cc1cc(C)cc(N2C(=O)CC(c3ccccc3)CC2=O)c1 ?
HT1080 IDH1KD tx: 0.6%; TGFb inhibitor: -0.2%; HT1080-NT tox: 6.4%; Giardia kill: inconclusive; HepG2 viability: 17.4%; IL-1B inflam inh: 17.6

Results for CCN(CC)S(=O)(=O)c1ccc(S(=O)(=O)Nc2c(C)nn(C)c2C)cc1 ?
HT1080 IDH1KD tx: inconclusive; TGFb inhibitor: -11.0%; HT1080-NT tox: 16.4µM*; Giardia kill: -4.5; HepG2 viability: -16.6%; IL-1B inflam inh: -10.8

Results for O=c1[nH]c(C2CCN(S(=O)(=O)c3ccccc3C(F)(F)F)CC2)nc2c1nnn2Cc1cccc(F)c1 ?
HT1080 IDH1KD tx: 16.4µM*; TGFb inhibitor: inconclusive; HT1080-NT tox: inconclusive; Giardia kill: -7.3; HepG2 viability: 4.5%; IL-1B inflam inh: inconclusive

Results for CCOC(=O)Cc1csc(NC(=O)Nc2ccc(C)cc2)n1 ?
HT1080 IDH1KD tx: -10.1%; TGFb inhibitor: -7.7%; HT1080-NT tox: 7.31µM*; Giardia kill: -16.5; HepG2 viability: -7.4%; IL-1B inflam inh: inconclusive

How did O=C(CSc1ncnc2c1cnn2-c1ccccc1)NC1CCS(=O)(=O)C1 (stereo unspecified) do in these assays?
HT1080 IDH1KD tx: 9.4%; TGFb inhibitor: 3.8%; HT1080-NT tox: 11.4%; Giardia kill: -11.2; HepG2 viability: -4.1%; IL-1B inflam inh: -11.4

Results for O=C(c1ccc(Cl)cc1)C1CCCN(Cc2ccc(Oc3ncccn3)cc2)C1 (stereo unspecified) ?
HT1080 IDH1KD tx: -1.1%; TGFb inhibitor: inconclusive; HT1080-NT tox: -3.2%; Giardia kill: -4.2; HepG2 viability: -15.5%; IL-1B inflam inh: -2.9

What do the screens show for `COc1ccc2[nH]c3c(c2c1)CCN1C(=O)C(CC(=O)NCc2ccco2)C[C@H](C(=O)N2CCCCC2)[C@@]31C` (stereo partly specified)?
HT1080 IDH1KD tx: 1.2%; TGFb inhibitor: -28.6%; HT1080-NT tox: 2.5%; Giardia kill: 17.1; HepG2 viability: -0.2%; IL-1B inflam inh: -5.0

Results for COc1cccc(C(=O)Nc2nnc(-c3ccc(F)cc3)o2)c1 ?
HT1080 IDH1KD tx: -21.7%; TGFb inhibitor: -23.8%; HT1080-NT tox: -21.9%; Giardia kill: 1.6; HepG2 viability: -26.6%; IL-1B inflam inh: 43.3

Results for CCOC(=O)N1CCN(S(=O)(=O)c2ccc(C(=O)Nc3sc4c(c3C(N)=O)CCN(CC)C4)cc2)CC1 ?
HT1080 IDH1KD tx: inconclusive; TGFb inhibitor: 6.0%; HT1080-NT tox: inconclusive; Giardia kill: 18.8; HepG2 viability: -29.3%; IL-1B inflam inh: -68.4*

Results for CC(C)(C)C1CCc2c(sc3nnn(CCOc4ccccc4)c(=O)c23)C1 (stereo unspecified) ?
TGFb inhibitor: -0.1%; HepG2 viability: -2.2%

How did Cc1ccc(C(=O)c2oc3ccccc3c2NC(=O)c2cc(-c3ccccc3O)n[nH]2)cc1 do in these assays?
HT1080 IDH1KD tx: inconclusive; TGFb inhibitor: -10.0%; HT1080-NT tox: 16.4µM*; Giardia kill: -19.5; HepG2 viability: -4.3%; IL-1B inflam inh: -3.1

What do the screens show for `O=C(CN(c1cccc(C(F)(F)F)c1)S(=O)(=O)c1ccccc1)N1CCOCC1`?
HT1080 IDH1KD tx: 17.8%; TGFb inhibitor: 0.2%; HT1080-NT tox: 9.1%; Giardia kill: 5.2; HepG2 viability: -2.5%; IL-1B inflam inh: 16.0

Results for O=C1Nc2ccccc2N(O)N1c1cc(-c2ccccc2Cl)no1 ?
HT1080 IDH1KD tx: 12.2%; TGFb inhibitor: 7.2%; HT1080-NT tox: 18.8%; Giardia kill: 0.6; HepG2 viability: 7.5%; IL-1B inflam inh: 0.0

Results for O=C(CNC(=O)c1ccc(Br)cc1)c1ccc(Br)cc1 ?
HT1080 IDH1KD tx: 18.7%; TGFb inhibitor: 0.4%; HT1080-NT tox: 11.8%; Giardia kill: -25.8; HepG2 viability: -12.4%; IL-1B inflam inh: 5.7

Results for O=[N+]([O-])c1cc(S(=O)(=O)C(F)(F)F)ccc1Sc1nc2ccccc2[nH]1 ?
HT1080 IDH1KD tx: 18.4µM*; TGFb inhibitor: inconclusive; HT1080-NT tox: inconclusive; Giardia kill: -15.5; HepG2 viability: -94.7%; IL-1B inflam inh: -102.9*
